The list is a sample of the results.
aSyn UTR act – Activators working through SNCA 5'UTR binding (MLPCN); 7.1% of 300,000 active; alpha-synuclein 5'UTR reporter, activators screen; activity score, % (tested at 7.5 µM), hits read low; in the data active means activity score below about -60%
Of the large screens only hits and unclear results are named; the others gave an inactive call.

CCC(C)N(CC(=O)Nc1cccc(C)c1C)C(=O)CCl (stereo not given)	aSyn UTR act -88.3
CCOC(=O)Cc1cc(=O)[nH]c(Nc2nc3ccccc3o2)n1	aSyn UTR act -83.4
CCOc1ccc(N/C(C)=C/C(=O)c2ccc(C)o2)cc1	aSyn UTR act -79
c1ccc(OCc2cc(-c3ccccc3)no2)cc1	aSyn UTR act -169
COc1ccc(/C=N/NC(=O)Cc2cccs2)cc1	aSyn UTR act -70
N/C(=N\OC(=O)c1cccc(Cl)c1)c1ccncc1	aSyn UTR act -87
O=c1oc2ccccc2cc1-c1nc2c(s1)CCCC2	none
NS(=O)(=O)c1ccc(CCNC(=O)c2ccc3ccccc3n2)cc1	aSyn UTR act -83
Cc1c(C(=O)NCc2ccccn2)oc2ccccc12	aSyn UTR act -138
Nc1ccc(C(=O)OCCc2ccccc2)cc1	aSyn UTR act -142.0
Cc1ccnc2nc(C(=O)Nc3ccc(N4CCOCC4)cc3)nn12	aSyn UTR act -73.0
O=c1[nH]c(-c2ccccn2)nc2ccccc12	aSyn UTR act -96
S=C(N/N=C/c1ccc2ncccc2c1)Nc1cccnc1	none
COc1ccc(NC(=O)Nc2nnc(-c3ccncc3)s2)cc1	aSyn UTR act -100
Cc1c(NC(=O)c2ccc(Br)o2)cccc1C(=O)O	aSyn UTR act -85.8
Cc1ccc(NC(=S)NNC(=O)Nc2ccccc2)cc1	aSyn UTR act -131.7
CN(C)CCNc1oc(/C=C/c2ccccc2)nc1C#N	aSyn UTR act -98
O=C(CSCC(=O)Nc1nc(-c2ccc3c(c2)OCO3)cs1)Nc1nccs1	aSyn UTR act -111
c1ccc(N2CCN(c3cnc4ccccc4n3)CC2)cc1	aSyn UTR act -77
O=C1c2cccc3c(N4CCCCC4)ccc(c23)C(=O)N1CCO	aSyn UTR act -120
Clc1ccc(-c2cc(CN3CCOCC3)no2)cc1	aSyn UTR act -148.0
CCCSc1nnc(Nc2ccccc2C)s1	aSyn UTR act -96
CCC(=O)Nc1cc(C(=O)OCC(=O)c2ccccc2)ccc1C	aSyn UTR act -88.2
c1ccc2[nH]c(CSc3nc4ccccc4s3)nc2c1	aSyn UTR act -112
N#Cc1cc2c(nc1SCC(=O)Nc1sc3c(c1C#N)CCC3)CCC2	aSyn UTR act -141
C/C(=N/NC(=O)c1ccc(Cl)s1)c1ccc(NC(=O)COc2ccc(Cl)cc2)cc1	aSyn UTR act -77
Cc1c(NC(=O)Nc2cccs2)cccc1[N+](=O)[O-]	aSyn UTR act -71
Cc1cc2c(cc1C)C(c1cc(Br)ccc1F)CC(=O)N2 (stereo not given)	none
Fc1ccc2c(Cl)c(-c3nnc(-c4cccs4)o3)sc2c1	aSyn UTR act -178
COC(=O)CSc1nc2cc3c(cc2cc1C#N)OCO3	aSyn UTR act -201
COc1cccc(C(=O)Oc2c(Br)cc(Br)cc2/C=N/NC(=O)c2cc(C)[nH]n2)c1	none
Cc1ccc(-c2nnc(-c3ccccc3)o2)cc1Br	aSyn UTR act -149
Clc1nc(-c2ccccn2)nc2scc(-c3ccccc3)c12	aSyn UTR act -206
Cc1cccc(NC(=O)CSc2nccn2Cc2ccco2)c1C	aSyn UTR act -81
O=C(CSCc1ccc(F)cc1)N1CCN(c2ccccc2)CC1	aSyn UTR act -66
Cc1cccc(NC(=O)c2ccc([N+](=O)[O-])s2)n1	aSyn UTR act -88
O=S(=O)(/C(=C/c1ccc(C(F)(F)F)cc1)c1nc2ccccc2[nH]1)c1ccccc1	aSyn UTR act -62
O=C(c1cc2ccccc2oc1=O)N(Cc1ccco1)C1CCS(=O)(=O)C1 (stereo not given)	aSyn UTR act -97
Cc1nc(NC(=O)/C=C/c2ccccc2)sc1C(=O)N(C)C	aSyn UTR act -166
COc1ccc(OC)c(NC(=O)/C=C/c2ccccc2[N+](=O)[O-])c1	aSyn UTR act -84
Cc1ccc(NC(=O)c2ccc(N/N=C/c3cccc(O)c3)c([N+](=O)[O-])c2)cc1	none
NC(=O)Cn1nnc(-c2ccc(NC(=O)c3ccc(F)cc3)cc2)n1	aSyn UTR act -73
O=C(/C=C/c1cccc([N+](=O)[O-])c1)c1ccc([N+](=O)[O-])o1	none
N#Cc1ccc(-c2cccnc2)nc1SCC(=O)Nc1sc2c(c1C#N)CCC2	aSyn UTR act -88
CCCOc1ccc(/C(O)=C2/C(=O)C(=O)N(CCCn3ccnc3)C2c2ccc(C)o2)cc1 (stereo not given)	aSyn UTR act -76
COc1ccc(C(=O)Nc2ccc3c4c(cccc24)CC3)cc1	aSyn UTR act -84
CO/N=C/C(C#N)=C/c1ccc(OC)cc1	aSyn UTR act -81
Nc1ccc(-n2cnc3cc([N+](=O)[O-])ccc32)cc1	aSyn UTR act -66
Cc1ccc(-c2onc3ccc(C=O)cc23)cc1	aSyn UTR act -139
CC(C)c1ccc(C2C3CSCC=C3C(C#N)=C(N)C2(C#N)C#N)cc1 (stereo not given)	aSyn UTR act -84
Cc1sc(NC(=O)C2=COCCO2)c(C(N)=O)c1C	aSyn UTR act -62
COc1cc(/C=C/C(=O)c2ccc([N+](=O)[O-])o2)ccc1O	none
O=C(NCc1csc(-c2cccs2)n1)c1ccsc1	aSyn UTR act -112.0
CCn1cc(/C=C/C(=O)Nc2ccc(C)cc2Br)cn1	aSyn UTR act -82
O=c1cc(-c2ccccc2F)oc2ccccc12	aSyn UTR act -111.1
CC(=O)c1cccc(NC(=O)c2noc3c2CCc2ccccc2-3)c1	aSyn UTR act -168
CCC(=O)NC(c1ccc(OC)c(OC)c1)c1cc(Cl)c2cccnc2c1O (stereo not given)	none
O=C(Nc1ccc(-c2nc3ncccc3o2)cc1)c1ccc([N+](=O)[O-])o1	none
CC(=Nc1ccc(O)cc1)c1sc2ccccc2c1O	aSyn UTR act -187
CCCCOC(=O)Nc1ccc(C(N)=O)cc1	aSyn UTR act -94
Cc1ccc(C(=O)/C=C/Nc2cccc([N+](=O)[O-])c2)o1	aSyn UTR act -167.2
Fc1ccc2nc(Nc3ccccc3)sc2c1	aSyn UTR act -172.4
N#Cc1cc2c(nc1SCC(=O)Nc1sc3c(c1C#N)CCC3)CCCCCC2	aSyn UTR act -93
Cc1c(C(=O)O)cccc1-c1ccc(C=O)o1	aSyn UTR act -80
COc1ccccc1C(=O)NN=C1CCN(Cc2ccccc2)CC1	aSyn UTR act -73
COc1cc(/C=C/c2nc3ccccc3s2)cc(OC)c1O	aSyn UTR act -69
Cc1cccc(NC(=S)NNC(=O)c2csc3c2CCCC3)c1	aSyn UTR act -125
Cc1ccc(-c2csc(CC(N)=O)n2)cc1	aSyn UTR act -76.0
C=CCNC(=O)C1CC(=O)N(c2ccc(OCc3ccc(F)cc3)cc2)C1 (stereo not given)	aSyn UTR act -95.3
Clc1ccc(N2CCN(c3cnc4ccccc4n3)CC2)cc1	aSyn UTR act -137
CC(=O)Nc1ccc(NC2=C/C(=N/S(=O)(=O)c3cccs3)c3ccccc3C2=O)cc1	none
O=C(Cn1cnc2ccc(Cl)cc2c1=O)c1cccs1	aSyn UTR act -136.1
CCCCCc1ccc(-c2ccc(/C=C/C(=O)O)cc2)nc1	none
CCc1ccc2nc(NC(=O)c3ccc(N4C(=O)CCC4=O)cc3)sc2c1	aSyn UTR act -73
COc1ccc2nc(NC(=O)CSc3nc4ccccc4o3)sc2c1	aSyn UTR act -153
O=C(COc1ccccc1)Nc1ccc(NC(=O)c2ccco2)cc1	aSyn UTR act -65
CC(=O)N(C)c1ccc(NC(=S)Nc2cccc3ccccc23)cc1	aSyn UTR act -168
O=C(Nc1ccccc1)N(O)c1ccc(Cl)cc1	aSyn UTR act -121.7
c1ccc(-c2cnc(CSc3nnc4ccccn34)o2)cc1	aSyn UTR act -94
O=C(Nc1ccc(N2CCOCC2)cc1)c1ccc([N+](=O)[O-])o1	aSyn UTR act -103.3
CCc1ccc2nc(NC(=O)CCCc3cccs3)sc2c1	aSyn UTR act -81.2
